According to PubChem BioAssay (NCATS):
Values joined by “and” are separate entries in the source; they are usually repeats but may differ in a detail not shown here. Identical values can stand only once. Inconclusive results are not listed. Active and inactive are the calls of the source. Unless noted, the call rests on the fitted dose curve; in most records, active means well fitted curve in the direction sought with a large enough effect; inconclusive means small, poorly fitted or top-dose-only effect, or another doubt; inactive means no such curve, though single readings can be large; an effect the other way counts as inactive or inconclusive.

Tests used:
[1] = target: Cytochrome P450 1A2 (Homo sapiens) (UniProt P05177); experiment: p450-cyp1a2 (AID 410; calls by dose curve; further: potency means the concentration at half of the fitted maximal effect)
Sequence of Cytochrome P450 1A2 (Homo sapiens) (P05177 whole entry, looked up): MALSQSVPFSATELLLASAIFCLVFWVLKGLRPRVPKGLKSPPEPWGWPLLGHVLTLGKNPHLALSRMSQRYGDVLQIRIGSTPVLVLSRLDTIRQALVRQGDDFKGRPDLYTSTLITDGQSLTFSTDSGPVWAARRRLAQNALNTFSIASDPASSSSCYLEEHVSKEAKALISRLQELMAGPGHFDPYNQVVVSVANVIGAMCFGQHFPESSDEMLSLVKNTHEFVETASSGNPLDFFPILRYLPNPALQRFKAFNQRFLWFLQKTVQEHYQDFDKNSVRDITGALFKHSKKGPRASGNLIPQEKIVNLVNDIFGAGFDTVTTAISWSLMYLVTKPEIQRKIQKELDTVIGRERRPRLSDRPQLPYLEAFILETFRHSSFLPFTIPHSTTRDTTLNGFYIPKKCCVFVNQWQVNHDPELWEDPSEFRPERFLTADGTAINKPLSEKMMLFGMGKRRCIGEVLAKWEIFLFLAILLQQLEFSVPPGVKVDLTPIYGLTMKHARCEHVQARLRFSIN
How it was run: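 20nM CYP1A2 with 100uM Luciferin-ME (at Km) in 100mM KPO4; compound preincubated 10 min, NADPH regeneration added, 60 min at room temperature. Luciferin quantified by luminescence after detection reagent; normalized to 57 uM furafylline.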

[2] = NFAT Signaling Pathway (AID 444; active means well fitted curve in either direction with a large enough effect, not every such curve was filed as active;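 further: carbachol stimulus at about its EC50 of 1 µM final; on the % scale 0 is the no-effect control and ±100 the full control effect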); details: Jurkat NFAT-bla M1, carbachol, beta-lactamase ratio, 5 h; at 38 µM (top of the series)
How it was run: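 Jurkat cells with NFAT-driven β-lactamase reporter and co-expressed M1 receptor, stimulated with carbachol (final 1 uM, ~EC50), compound titration, 5 h at 37 °C. CCF4 loaded 1 h at RT; 460/530 nm ratio gave %activity and AC50.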

[3] = target: Glucocorticoid receptor (Homo sapiens) (UniProt P04150); experiment: GR-GFP Redistribution (AID 450;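 active means compounds whose dose series gives a full or clear partial fitted curve of increased nuclear translocation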; further: potency means the concentration at half of the fitted maximal effect); details: U2OS GR-GFP nuclear translocation, laser cytometry, 2 h
Sequence of Glucocorticoid receptor (Homo sapiens) (P04150 whole entry, looked up, the tested form may be a part): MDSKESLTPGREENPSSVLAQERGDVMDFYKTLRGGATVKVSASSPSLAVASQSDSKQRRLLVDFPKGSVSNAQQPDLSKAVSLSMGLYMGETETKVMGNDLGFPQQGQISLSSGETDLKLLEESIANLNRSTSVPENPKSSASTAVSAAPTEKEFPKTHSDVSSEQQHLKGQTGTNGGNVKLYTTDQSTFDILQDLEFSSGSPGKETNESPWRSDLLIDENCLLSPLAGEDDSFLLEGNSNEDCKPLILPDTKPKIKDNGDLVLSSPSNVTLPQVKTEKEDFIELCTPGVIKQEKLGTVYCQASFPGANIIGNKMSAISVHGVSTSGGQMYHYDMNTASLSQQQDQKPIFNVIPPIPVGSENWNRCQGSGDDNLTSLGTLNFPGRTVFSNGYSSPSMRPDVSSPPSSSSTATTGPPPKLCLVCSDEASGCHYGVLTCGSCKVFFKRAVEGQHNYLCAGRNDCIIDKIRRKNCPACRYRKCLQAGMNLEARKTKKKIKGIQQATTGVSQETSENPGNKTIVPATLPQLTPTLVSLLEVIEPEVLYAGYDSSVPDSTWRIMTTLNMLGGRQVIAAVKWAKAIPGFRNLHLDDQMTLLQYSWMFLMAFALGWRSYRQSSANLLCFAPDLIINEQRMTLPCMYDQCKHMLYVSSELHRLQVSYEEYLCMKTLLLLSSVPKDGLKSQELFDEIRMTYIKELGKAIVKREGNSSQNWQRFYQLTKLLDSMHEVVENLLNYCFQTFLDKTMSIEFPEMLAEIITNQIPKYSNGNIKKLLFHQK

[4] = target: Glucocorticoid receptor (Homo sapiens) (UniProt P04150); experiment: GR-EFC Redistribution (AID 451; calls by dose curve; further: potency means the concentration at half of the fitted maximal effect); details: CHO-K1 GR-EFC translocation, beta-gal luminescence, 2 h
How it was run: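 CHO-K1 cells expressing nuclear EA and GR-ED fragments of b-gal; compounds titrated up to 46 uM final, 2 h at 37 C. GR nuclear translocation read as complemented b-gal luminescence after 1 h RT detection.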

[5] = target: Mitogen-activated protein kinase 10 (Mus musculus) (UniProt Q61831); experiment: JNK3 AlphaScreen Assay (AID 530; active means well fitted curve in either direction with a large enough effect, not every such curve was filed as active;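 further: kinase came from lysate of stimulated human HepG2 cells; signal reports phosphorylation of biotinylated GST-cJun 1-79 at Ser73 with 10 µM ATP; on the % scale 0 is the no-effect control and ±100 the full control effect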)
How it was run: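 Pre-activated (IL-1β/TNFα) JNK3 in HepG2 lysates phosphorylates biotin-GST-cJun(1-79), 10 uM ATP; anti-phospho-cJun(Ser73) AlphaScreen read at room temperature, pH 7.6 Tris buffer. Compounds pre-incubated 15 min as titrations.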

[6] = target: 3',5'-cyclic-AMP phosphodiesterase 4B (Homo sapiens) (UniProt Q07343); experiment: qHTS Assay for Inhibitors of PDE-IV (AID 607; active means well fitted activation curve with a large enough effect in the main read-out, with a control signal flat, not every such curve was filed as active; further: % of control where 0% means no effect)
Sequence of 3',5'-cyclic-AMP phosphodiesterase 4B (Homo sapiens) (Q07343 whole entry, looked up): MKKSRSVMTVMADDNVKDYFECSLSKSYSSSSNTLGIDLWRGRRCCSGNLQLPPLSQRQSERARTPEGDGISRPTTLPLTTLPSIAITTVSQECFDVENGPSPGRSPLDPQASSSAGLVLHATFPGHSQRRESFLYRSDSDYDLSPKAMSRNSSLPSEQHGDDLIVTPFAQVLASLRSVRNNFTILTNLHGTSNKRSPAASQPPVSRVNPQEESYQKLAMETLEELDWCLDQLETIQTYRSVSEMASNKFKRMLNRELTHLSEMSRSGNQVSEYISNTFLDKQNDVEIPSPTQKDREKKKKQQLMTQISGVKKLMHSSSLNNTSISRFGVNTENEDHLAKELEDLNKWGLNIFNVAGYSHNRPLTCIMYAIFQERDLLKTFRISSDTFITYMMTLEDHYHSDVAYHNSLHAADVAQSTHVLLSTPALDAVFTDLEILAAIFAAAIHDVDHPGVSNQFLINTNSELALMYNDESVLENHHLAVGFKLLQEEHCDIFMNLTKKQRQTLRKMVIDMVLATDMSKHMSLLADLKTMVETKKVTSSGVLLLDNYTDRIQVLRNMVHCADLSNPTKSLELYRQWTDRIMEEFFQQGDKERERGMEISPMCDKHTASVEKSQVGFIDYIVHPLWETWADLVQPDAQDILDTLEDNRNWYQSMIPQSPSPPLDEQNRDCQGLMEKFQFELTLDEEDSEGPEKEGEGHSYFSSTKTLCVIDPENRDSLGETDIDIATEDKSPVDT
How it was run: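 Cell-based read-out of cAMP via a modified cyclic nucleotide-gated channel and membrane potential dye (535/590 nm) in HEK293 cells expressing PDE4 endogenously. Compounds tested up to 22.9 uM final; 100 uM RO 20-1724 reference.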

[7] = target: Guanine nucleotide-binding protein G(i) subunit alpha-1 (Homo sapiens) (UniProt P63096); experiment: qHTS Assay for Inhibitors of RGS12 GoLoco Motif Activity (Green Fluorophore) (AID 879);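 further: 0% = labeled peptide with Gαi1 and full inhibition = labeled peptide alone without protein; negative values mean loss of peptide binding seen as reduced polarization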
Sequence of Guanine nucleotide-binding protein G(i) subunit alpha-1 (Homo sapiens) (P63096 whole entry, looked up): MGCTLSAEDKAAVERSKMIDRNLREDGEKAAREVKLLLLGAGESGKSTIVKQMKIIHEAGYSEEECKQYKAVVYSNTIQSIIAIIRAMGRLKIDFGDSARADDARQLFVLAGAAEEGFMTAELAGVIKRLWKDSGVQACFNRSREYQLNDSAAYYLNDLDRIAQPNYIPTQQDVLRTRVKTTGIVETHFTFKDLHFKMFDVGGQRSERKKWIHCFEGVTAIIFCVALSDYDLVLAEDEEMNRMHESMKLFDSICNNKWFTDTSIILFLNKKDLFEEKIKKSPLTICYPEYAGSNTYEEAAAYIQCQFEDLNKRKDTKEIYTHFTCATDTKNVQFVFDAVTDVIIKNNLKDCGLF
How it was run: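 Fluorescence polarization assay: 50 nM Gαi1 with 10 nM FITC-labeled RGS12 GoLoco peptide in 10 mM Tris pH 7.5, 150 mM NaCl, 0.1 mM GDP, 0.05% NP40, 10 min at room temperature with compound.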

[8] = target: Cytochrome P450 2C9 (Homo sapiens) (UniProt P11712); experiment: qHTS Assay for Inhibitors and Substrates of Cytochrome P450 2C9 (AID 883); further: potency means the concentration at half of the fitted maximal effect; nearly all actives have a fitted effect of over 60% in size
Sequence of Cytochrome P450 2C9 (Homo sapiens) (P11712 whole entry, looked up): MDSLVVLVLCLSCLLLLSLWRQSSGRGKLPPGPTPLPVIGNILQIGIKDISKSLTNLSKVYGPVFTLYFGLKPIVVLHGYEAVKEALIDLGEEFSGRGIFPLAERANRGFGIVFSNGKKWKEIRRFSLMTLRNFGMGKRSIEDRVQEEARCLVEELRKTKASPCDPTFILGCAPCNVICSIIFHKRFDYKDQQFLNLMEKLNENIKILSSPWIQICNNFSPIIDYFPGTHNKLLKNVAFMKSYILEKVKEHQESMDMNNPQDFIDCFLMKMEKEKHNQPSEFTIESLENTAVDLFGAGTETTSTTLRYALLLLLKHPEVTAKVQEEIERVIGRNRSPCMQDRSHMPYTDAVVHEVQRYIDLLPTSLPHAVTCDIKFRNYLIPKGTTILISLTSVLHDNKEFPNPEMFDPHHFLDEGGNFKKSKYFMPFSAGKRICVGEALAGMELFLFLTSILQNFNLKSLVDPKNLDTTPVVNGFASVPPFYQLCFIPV
How it was run: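 Signal: luciferase luminescence reporting luciferin produced by CYP2C9. Conditions: 10nM enzyme, Luciferin-H 100uM at KM, 25mM KPO4, 37C, 60 min NADPH-driven reaction. Reference: 57uM sulphaphenazole as 100% inhibition.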

[9] = target: Cytochrome P450 3A4 (Homo sapiens) (UniProt P08684); experiment: qHTS Assay for Inhibitors and Substrates of Cytochrome P450 3A4 (AID 884); further: potency means the concentration at half of the fitted maximal effect; nearly all actives have a fitted effect of over 50% in size
Sequence of Cytochrome P450 3A4 (Homo sapiens) (P08684 whole entry, looked up): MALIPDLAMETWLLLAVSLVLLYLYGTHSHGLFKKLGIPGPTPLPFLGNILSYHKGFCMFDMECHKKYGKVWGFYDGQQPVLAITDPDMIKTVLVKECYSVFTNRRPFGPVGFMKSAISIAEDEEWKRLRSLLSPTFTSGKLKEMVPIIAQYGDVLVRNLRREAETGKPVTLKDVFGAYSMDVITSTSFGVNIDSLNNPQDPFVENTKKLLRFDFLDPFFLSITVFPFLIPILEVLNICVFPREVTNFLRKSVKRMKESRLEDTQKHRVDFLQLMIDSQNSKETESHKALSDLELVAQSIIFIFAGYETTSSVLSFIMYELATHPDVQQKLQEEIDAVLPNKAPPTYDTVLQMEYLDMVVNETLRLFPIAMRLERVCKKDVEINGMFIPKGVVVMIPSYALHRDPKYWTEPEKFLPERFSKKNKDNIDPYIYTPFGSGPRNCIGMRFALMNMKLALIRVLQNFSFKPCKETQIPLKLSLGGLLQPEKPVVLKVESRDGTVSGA
How it was run: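 20 nM human CYP3A4 with 25 uM Luciferin-PPXE (at KM) in 200 mM KPO4, preincubated 10 min with compound; NADPH regeneration started a 60 min RT reaction. Luciferin detected by luminescence, normalized to 57 uM ketoconazole as full inhibition.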

[10] = target: Cytochrome P450 3A4 (Homo sapiens) (UniProt P08684); experiment: qHTS Assay for Activators of Cytochrome P450 3A4 (AID 885); further: nearly all actives have a fitted effect of over 65% in size
How it was run: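 Signal was normalized against complete inhibition by 57 uM ketoconazole. The reaction used 20nM CYP3A4 with 25uM Luciferin-PPXE, 10-min compound preincubation and a 60-min NADPH-supported step at RT.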

[11] = target: Muscarinic acetylcholine receptor M1 (Rattus norvegicus) (UniProt P08482); experiment: qHTS Assay for Antagonists of Acetylcholine Muscarinic M1 Receptor: Kinetic Measurement of Intracellular Calcium Response (AID 943); further: nearly all actives have a fitted effect of over 75% in size
Sequence of Muscarinic acetylcholine receptor M1 (Rattus norvegicus) (P08482 whole entry, looked up): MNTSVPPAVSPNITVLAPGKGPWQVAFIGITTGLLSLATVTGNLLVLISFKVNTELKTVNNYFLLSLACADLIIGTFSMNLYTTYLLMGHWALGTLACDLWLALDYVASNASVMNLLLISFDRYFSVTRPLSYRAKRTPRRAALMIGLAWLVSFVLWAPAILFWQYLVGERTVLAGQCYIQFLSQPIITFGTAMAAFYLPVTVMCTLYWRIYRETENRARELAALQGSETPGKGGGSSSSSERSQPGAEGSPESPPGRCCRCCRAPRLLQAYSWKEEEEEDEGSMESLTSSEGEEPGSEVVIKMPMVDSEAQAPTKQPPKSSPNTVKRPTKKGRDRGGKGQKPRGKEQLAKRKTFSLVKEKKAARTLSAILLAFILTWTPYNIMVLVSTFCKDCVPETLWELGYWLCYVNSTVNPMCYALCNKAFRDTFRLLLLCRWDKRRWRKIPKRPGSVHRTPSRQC
How it was run: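 CHO cells expressing rat M1 receptor, Fluo-4 loaded, preincubated 10 min with compound, then stimulated with EC80 carbachol (100 nM final). Kinetic calcium fluorescence over 4 min; response taken as peak over basal signal.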

[12] = target: Pyruvate kinase PKM (Homo sapiens) (UniProt P14618); experiment: qHTS Assay for Activators of Human Muscle Pyruvate Kinase (AID 954; active means well fitted curve in the direction sought with a large enough effect, not every such curve was filed as active;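 further: 0% = uninhibited enzyme and -100% = no enzyme or full thiadiazolimine inhibition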)
Sequence of Pyruvate kinase PKM (Homo sapiens) (P14618 whole entry, looked up): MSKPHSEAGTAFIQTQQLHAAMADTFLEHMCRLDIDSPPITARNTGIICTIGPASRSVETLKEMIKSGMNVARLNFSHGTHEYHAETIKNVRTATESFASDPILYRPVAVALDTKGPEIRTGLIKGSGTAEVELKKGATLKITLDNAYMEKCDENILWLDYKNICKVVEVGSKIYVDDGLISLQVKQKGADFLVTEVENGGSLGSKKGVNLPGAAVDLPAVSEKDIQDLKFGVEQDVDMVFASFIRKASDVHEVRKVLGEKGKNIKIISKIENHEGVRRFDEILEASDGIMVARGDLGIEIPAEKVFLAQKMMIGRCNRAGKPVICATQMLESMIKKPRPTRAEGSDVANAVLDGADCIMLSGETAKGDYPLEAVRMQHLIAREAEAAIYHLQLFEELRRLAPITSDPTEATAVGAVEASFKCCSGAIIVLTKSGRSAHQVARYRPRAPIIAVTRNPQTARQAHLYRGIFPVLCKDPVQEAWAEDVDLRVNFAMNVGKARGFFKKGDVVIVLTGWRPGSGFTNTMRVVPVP
How it was run: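 Human PKM2 activity is measured as ATP generation, detected by luciferase-coupled luminescence. The enzyme (0.1 nM) acts on 0.5 mM PEP and 0.1 mM ADP for 1 h at ambient temperature; data are normalized to uninhibited and full-inhibition wells.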

[13] = target: alpha-glucosidase (Oryza sativa, rice) (UniProt Q653V4); experiment: Counterscreen for Glucocerebrosidase Inhibitors: qHTS Assay for Rice alpha-Glucosidase at pH 5.0 (AID 997);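 further: 0% = full activity with enzyme and -100% = basal without enzyme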
How it was run: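 Rice alpha-glucosidase (4 nM final) with 400 uM 4-methylumbelliferyl-alpha-D-glucopyranoside in citrate buffer pH 5.0, 20 min at room temperature, stopped at pH 10; fluorescence 365/440 nm, compounds 0.7 nM–77 uM, AC50 from Hill fits.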

[14] = Validation of Assay for Modulators of Lamin A Splicing (AID 1459; active means well fitted curve in the direction sought with a large enough effect in the signal ratio; the % refers to the signal ratio;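 further: cells exposed to compound for two days before reading; 0% is about no effect; ratio rise marks activators and ratio drop marks inhibitors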)
How it was run: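 Splicing correction is reported by an EGFP-containing lamin A minigene in stably transfected S3 HeLa cells, while DsRed2 controls for viability and nonspecific signal. Cells are exposed to compounds for 48 hrs before the GFP over RFP ratio is taken.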

[15] = target: DNA repair nuclease/redox regulator APEX1 (Homo sapiens) (UniProt P27695); experiment: qHTS Validation Assay for Inhibitors of the Human Apurinic/apyrimidinic Endonuclease 1 (APE1) (AID 1705;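 further: TAMRA fluorescence gain over two minutes as APE1 cuts a quenched THF abasic duplex; on the % scale 0 is the no-effect control and ±100 the full control effect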)
Sequence of DNA repair nuclease/redox regulator APEX1 (Homo sapiens) (P27695 whole entry, looked up): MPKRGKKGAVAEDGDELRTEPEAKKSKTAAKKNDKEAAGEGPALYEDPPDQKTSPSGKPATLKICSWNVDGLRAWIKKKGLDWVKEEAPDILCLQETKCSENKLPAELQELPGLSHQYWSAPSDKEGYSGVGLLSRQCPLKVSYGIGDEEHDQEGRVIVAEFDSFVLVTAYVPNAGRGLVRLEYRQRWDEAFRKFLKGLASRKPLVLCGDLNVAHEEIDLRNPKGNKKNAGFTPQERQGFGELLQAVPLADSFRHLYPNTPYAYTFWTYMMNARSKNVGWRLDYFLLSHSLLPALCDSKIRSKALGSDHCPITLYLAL
How it was run: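 Endonuclease activity of human APE1 is followed as dequenching when the enzyme incises a tetrahydrofuran abasic site in a short duplex labelled 5'-TAMRA/3'-BHQ-2 (50 nM final), after 15 min enzyme–compound preincubation at room temperature.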

[16] = target: Endonuclease 4 (Escherichia coli (strain K12)) (UniProt P0A6C1); experiment: Counterscreen for APE1 Inhibitors: qHTS Validation Assay for Inhibitors of Endonuclease IV (AID 1708); further: on the % scale 0 is the no-effect control and ±100 the full control effect
How it was run: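 E. coli EndoIV at 2 nM final, preincubated 15 min at room temperature with compound, then 50 nM TAMRA/BHQ-2 THF abasic-site duplex added. Buffer: 50 mM Tris-HCl pH 7.5, 50 mM NaCl, 2 mM MgCl2, 1 mM DTT, 0.01% Tween-20. Kinetic fluorescence increase, third minus first read.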

[17] = qHTS for differential inhibitors of proliferation of Plasmodium falciparum line 7G8 (AID 1815);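 further: potency means the concentration at half of the fitted maximal effect; parasite growth measured after three days of incubation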
[18] = qHTS for differential inhibitors of proliferation of Plasmodium falciparum line GB4 (AID 1816); details: Potency: Plasmodium falciparum GB4 proliferation inhibition;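 further: potency means the concentration at half of the fitted maximal effect; parasite growth measured after 72 h incubation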
[19] = qHTS for differential inhibitors of proliferation of Plasmodium falciparum line 3D7 (AID 1876); further: potency means the concentration at half of the fitted maximal effect
[20] = qHTS for differential inhibitors of proliferation of Plasmodium falciparum line D10 (AID 1877);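 further: potency means the concentration at half of the fitted maximal effect; parasites grown with compound for 72 h before DNA staining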
[21] = qHTS for differential inhibitors of proliferation of Plasmodium falciparum line Dd2 (AID 1882); details: Potency: Plasmodium falciparum Dd2 proliferation inhibition; further: potency means the concentration at half of the fitted maximal effect; nearly all actives have a fitted effect of over 65% in size
How it was run: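 Dd2-infected erythrocytes (0.3% parasitemia, 2.5% hematocrit final) incubated with compound 72 h at 37 C, 5% CO2; lysed with saponin/Triton buffer containing SYBR Green I, incubated overnight in the dark, then read by fluorescence (485/535 nm). Normalized to 0.29 uM artemisinin and DMSO.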

Compound: COc1cc2c(cc1C(F)(F)F)N(C(=O)Nc1cc(F)cc(-c3cccnc3)c1)CC2
- Potency [1]: 794 nM (active) and 316 nM (active)
- activity change, negative = inhibition [2]: -8.89% (inactive)
- Potency [3]: > 46 µM (inactive)
- Potency [4]: > 46 µM (inactive)
- Potency [5]: inactive
- Potency [6]: inactive
- outcome [7]: inactive
- Potency [8]: 10 µM (active) and 794 nM (active)
- Potency [9]: 2.51 µM (active)
- Potency [10]: inactive
- Potency [11]: inactive
- outcome [12]: inactive
- outcome [13]: inactive
- outcome [14]: inactive
- Potency [15]: inactive
- Potency [16]: inactive
- Potency [17]: 2 µM (active)
- Potency [18]: 2.24 µM (active)
- Potency [19]: 1.58 µM (active)
- Potency [20]: 2.24 µM (active)
- Potency [21]: 6.31 µM (active)
